The values below come from PubChem BioAssay AID1508642 (National Center for Advancing Translational Sciences (NCATS), 2021).

Each structure is given as a SMILES string. Among all 43,000 compounds or so, about 200 (0.47%) were called active. Inconclusive results (about 12%) are left out. Calls come from the whole dose curve; as a rule, active = well fitted cell-killing curve with a large enough effect; inconclusive = small, poorly fitted or top-dose-only effect, or effect the other way; inactive = flat fitted curve, though single readings scatter. For the sample, actives were picked, then their nearest neighbours and some compounds at random.
% is set by controls: 0 for no effect and ±100 for the full control effect.

The experiment in a line: Cell viability qHTS assay in S16 Pmp22-F2sN cells. Note: nearly all actives have a fitted effect of over 65% in size. Conditions: S16 Pmp22-F2sN Schwann cells (luciferase reporters placed in the Pmp22 gene) viability, CellTiter-Glo, 24 h; series mostly up to 57.5 µM; activity change, negative = cytotoxicity: at the top concentration. The text has this:
Assay Provider: Jim Inglese Ph.D. National Center for Advancing Translational Science, National Institutes of Health, Rockville, MD CMT is a heterogeneous group of neurological disorders that affect approximately 1 in 2,500 people. In particular, the most common form of CMT, CMT1A is genetically linked to the duplication of the PMP22 gene which leads to Schwann cell overexpression, thus manifesting itself as a typical case of dose-sensitive diseases. To identify small molecule compounds that can mediate the expression of PMP22 we developed a phenotypic assay screening strategy by utilizing genome editing techniques to construct Schwann cell lines containing novel reporter technology to monitor the transcriptional or translational regulation of PMP22. For high sensitivity we use a bioluminescent reporter system embedded in the 3' UTR of the PMP22 gene (S16(c9) Pmp22-F2sN) to identify compounds that inhibit gene expression. […] We can further discriminate the effect of all transcriptionally active molecules on PMP22 translation or stability with an assay that incorporates a short NLuc peptide (HiBiT) at the C-terminus of expressed PMP22 (S16(f8) PMP22-HiBiT) allowing alpha complementation and luminescence detection of membrane-associated PMP22 protein. These assays were screened against the NCATS Sytravon Library Collection. Miniaturization of these assays to 1536-well plate format for quantitative high throughput screening (qHTS) yielded rich data sets immediately from the qHTS assay (S16(c9) Pmp22-F2sN), when compared with data from a cell viability assay (Cell TiterGlo) to identify compounds that decreased the output signals through cellular toxicity to streamline the selection process of actives for subsequent characterization using the HiBiT assay (S16(f8) PMP22-HiBiT).
Cell viability assay in S16 Pmp22-F2sN cells PROTOCOL TABLE (format as described by Inglese J, Shamu CE and Guy RK. 2007) SEQUENCE No. (e.g., 1, 2, 3, etc.); […] (e.g., Cells, Incubation, Reagent, etc.); VALUE and DESCRIPTION. 1. Cells. Add 500-1,000 cells in 4 uL in growth media (DMEM High Glucose, No Phenol Red media + 10% heat-inactivated FBS + 1% Pen/Strep supplemented media) per well into Greiner 1536-well white/solid bottom high base, TC-treated plates. 2. Compounds. Library compounds and controls added at 23nL per well, transferred by Pin Tool. 3. Incubation. Incubate plates at 37C, 5% CO2, 95% RH for 24 h. 4. Reagent. Add 3uL CellTiter-Glo per well of Greiner 1536-well plates. 5. Incubation. Incubate plates at room temperature for 15 min., protect from light. 6. Detector. FLuc luminescence measured using CCD-based camera (Viewlux). NOTES (numbers refer to Sequence numbers above; values are from representative experiments) 6. Luminescence Read: Clear filter; Exposure = 1 sec, Gain = High, Speed = Slow, Binning = 2X REFERENCES: 1. Inglese J, Shamu CE and Guy RK, Reporting data from high throughput screening of small molecule libraries, Nature Chemical Biology, 2007, 3(8): 438-441. doi.org/10.1038/nchembio0807-438 2. Yasgar A, Shinn P, Jadhav A, Auld DS, Michael S, Zheng W, Austin CP, Inglese J and Simeonov A, Compound Management for Quantitative High-Throughput Screening. J. Assoc. Lab. Auto., 2008, 13: 79-89. doi: 10.1016/j.jala.2007.12.004
Turning to `CN(C(=O)CSc1nnc(NC(=O)Nc2ccccc2)s1)c1ccccc1`, the “activity change, negative = cytotoxicity” value was -10% (inactive).
For `O=C(CCC1N=C2c3ccccc3N=C(SCc3ccccc3F)N2C1=O)NCCc1ccccc1` (configuration not stated) the value was 4.72% (inactive); for `Cc1onc(-c2ccc(F)cc2F)c1C(=O)Nc1cccc(C(F)(F)F)c1`, -0.762% (inactive); for `O=C(Cn1ncn2nc(-c3cccs3)cc2c1=O)NCc1cccc(Br)c1`, -7.84% (inactive).
The figure for `COc1cc(C(=O)N2CCN(C(=O)COc3cccc(C)c3)CC2)cc(OC)c1OC` is 8.68% (inactive).
For `CCc1c(C)sc(NC(=O)C2c3ccccc3Oc3ccccc32)c1C(=O)OC(C)C` the value was 0.223% (inactive); for `CC1CCN(C(=O)Cn2c(=O)n(-c3ccc(Cl)cc3)c(=O)c3c4c(sc32)CCC4)CC1`, 16.3% (inactive).
Consider `Cc1cccc(C(=O)N2c3nc(-c4ccco4)nn3C3(CCCCC3)[C@@H]3CCCC[C@@H]32)c1`, for which the “activity change, negative = cytotoxicity” value was 3.56% (inactive).
For the compound `Cc1c(-c2cccc(NC(=O)C(C)(C)C)c2)nc2ncccn12`, the “activity change, negative = cytotoxicity” value is 9.29% (inactive).
In the case of `CNC(=O)CN1C(=O)c2cccnc2Sc2ccccc21`, the “activity change, negative = cytotoxicity” value was 0.0311% (inactive).
For `Cc1ccc2c(=O)c(C(=O)c3ccc(Cl)cc3)cn(CC(=O)NC3CCCCC3)c2n1` the value was -1.4% (inactive); for `COc1cccc(CNC(=O)Cn2c(=O)c3cccn3c3ccc(F)cc32)c1OC`, -1.88% (inactive); for `COc1ccccc1CNC(=O)NCc1noc2ccc(C)cc12`, -2.92% (inactive).
For `COCCNC(=O)CSc1c(C)cnc2c1c(=O)n(C)c(=O)n2C` the value was 2.19% (inactive); for `CCCCN(C)c1nnc(NC(=O)Nc2ccc(Br)c(C)c2)s1`, 7.82% (inactive); for `CC(C)Cn1c(-c2ccc(S(=O)(=O)N3CCOCC3)cc2)csc1=Nc1cc(Cl)ccc1Cl`, 1.99% (inactive).
With `COc1ccc(C2=CC(c3ccccc3Cl)n3nc(-c4ccc(Cl)cc4)nc3N2)cc1` (configuration not stated), the “activity change, negative = cytotoxicity” value is -1.8% (inactive).
For `CCOc1ccc(NC(=O)Cn2cc(C(=O)c3ccc(C)cc3)c(=O)c3cc4c(cc32)OCCO4)cc1` the value was -0.757% (inactive).
The figure for `Cc1cccc(-n2ccnc2SCC(=O)Nc2cccc3ccccc23)c1C` is -23% (inactive); for `COc1ccc(CCNC(=O)CCCn2c(=O)c3ccccc3n(Cc3ccc(F)cc3Cl)c2=O)cc1OC` it is -1.56% (inactive).
The figure for `Cc1ccc(C)c(N2CCN(C(=O)Cn3ncc4c(=O)oc5ccc(C)cc5c43)CC2)c1` is 4.69% (inactive); for `CC(=O)Nc1cccc(NC(=O)CSc2nccn2Cc2ccc3c(c2)OCO3)c1` it is 5.54% (inactive).
Regarding `Cc1cccc(C)c1Nc1c(-c2ccccc2O)nc2ncccn12`, the “activity change, negative = cytotoxicity” value was -10.5% (inactive).
The figure for `CCN(CCCNC(=O)Cn1ncc2c3ccccc3n(C)c2c1=O)Cc1ccccc1` is 3.84% (inactive); for `CCCCN(CCCNC(=O)c1cc(Nc2ccccc2OC)nc2ccccc12)c1ccccc1` it is 9.74% (inactive).
The figure for `CSCCC(NS(=O)(=O)c1ccc2c(c1)oc(=O)n2C)C(=O)NCc1ccccc1` (configuration not stated) is 11.7% (inactive).
For `COc1ccc(CCNC(=O)c2cn(C)c3ccc(S(=O)(=O)N(C)C4CCCCC4)cc3c2=O)cc1OC` the value was -12.3% (inactive); for `COc1cc2nc(SCc3ccc(F)cc3)n3nc(CCn4c(C)nc5ccccc54)nc3c2cc1OC`, -6.47% (inactive); for `Cc1cccc(Cn2c(CN3CCC(C(=O)NCc4ccccc4Cl)CC3)cc3ccccc32)c1`, -11.5% (inactive).
With `O=C(NCCCO)C(=O)Nc1c2c(nn1-c1ccc(F)cc1)CSC2`, the “activity change, negative = cytotoxicity” value is -15.3% (inactive).
The figure for `Cc1cccc(NC(=O)CSc2nc3c([nH]c4ccccc43)c(=O)n2-c2cc(C)cc(C)c2)c1` is 7.62% (inactive).
For `COc1ccc(-c2nc(Cn3c(=O)cc(C)c4c(C)nn(-c5ccccc5)c43)c(C)o2)c(OC)c1` the value was 9.69% (inactive); for `Cc1ccc2c(c1)N(C(=O)CCC(=O)NCc1ccccc1F)CC(C)O2` (configuration not stated), 16.2% (inactive).
For `CCc1nc2cccnc2n1-c1ccc(CC(=O)Nc2c(C)cccc2C)cc1` the value was -4.84% (inactive); for `COc1ccc(CCNc2nc3c(-c4cccc(F)c4)nnn3c3ccccc23)cc1OC`, -1.72% (inactive); for `Cc1ccc(C)c(NC(=O)CSC2=Nc3ccccc3N=C(c3ccc(F)cc3)C2)c1`, -2.61% (inactive).
For `CCCNC(=O)CCC(=O)N1Cc2ccccc2Oc2ncccc21`, the “activity change, negative = cytotoxicity” value was 0.274% (inactive).
The figure for `COc1ccc(S(=O)(=O)n2nc(C)c(S(=O)(=O)N3CCCCCC3)c2C)cc1` is -8.85% (inactive); for `COCCNS(=O)(=O)c1cc(-c2nn3c(C)nnc3c3ccccc23)ccc1C` it is 1.72% (inactive); for `Cc1ccc(-c2nc(Cn3c(=O)cc(-c4ccccc4)c4c(C)nn(C)c43)c(C)o2)cc1` it is 0.847% (inactive).
For `COc1ccc(-c2nc(SCC(=O)N3CCCCC3C)n[nH]2)cc1` (configuration not stated) the value was 0.441% (inactive); for `CCc1cccc(NC(=O)CCNS(=O)(=O)c2cccc3nonc23)c1`, 5.94% (inactive); for `CCOc1ccc(C(=O)c2cn(Cc3ccccc3OC)c3ccc(F)cc3c2=O)cc1`, -2.17% (inactive).
As for `CC(C)CC(NS(=O)(=O)c1ccc2c(c1)oc(=O)n2C)C(=O)NCc1ccccc1Cl` (configuration not stated), the “activity change, negative = cytotoxicity” value is -2.2% (inactive).
Consider `Cc1cc(C)c(NC(=O)c2cc3sc(Cl)cc3n2C)c(C)c1`, for which the “activity change, negative = cytotoxicity” value was -0.729% (inactive).
The figure for `Cc1cc(C)cc(-n2ccnc2SCC(=O)Nc2nc3ccccc3s2)c1` is 13.1% (inactive).
The figure for `CCOc1ccc(C2C(C(=O)Nc3ccc(Cl)cc3)=C(C)Nc3nc(C(F)(F)F)nn32)cc1` (configuration not stated) is -26.8% (inactive).
